The whole screen tested about 5,500 compounds, of which about 2,000 (36%) were called active. Roughly 18% stayed inconclusive and do not appear here. The list shows a part of the results. Unmarked numbers belong to inactive results. Rule as the data show it: active = normalized growth mostly below about 0.91 (no sharp cut-off); inconclusive = no clear call, values can overlap the other calls; inactive = mostly above about 0.92.
Test: chemical genetic growth profiling, strain panel (AID 1159580);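 also: tested at 20 µM; growth read once vehicle control cultures reached saturation at 30 °C; 1 = growth at the plate median or of vehicle wells; lower values mean less growth of the strain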
Details: growth OD
[1] = S. cerevisiae deletion strains, locus YDL101C, strain DUN1, hits give low values
[2] = S. cerevisiae deletion strains, locus YHR030C, strain SLT2, hits give low values

CC(C)(C)NC(=O)N1CCN(c2nc3ccc(Cl)cc3s2)CC1
normalized growth (S. cerevisiae deletion strains, locus YAL013W, strain DEP1, hits give low values): 0.952 | normalized growth (S. cerevisiae deletion strains, locus YBR229C, strain ROT2, hits give low values): 0.979 | normalized growth [1]: 1 | normalized growth (S. cerevisiae deletion strains, locus YDR150W, strain NUM1, hits give low values): 0.966 | normalized growth (S. cerevisiae deletion strains, locus YEL061C, strain CIN8, hits give low values): 0.943 | normalized growth (S. cerevisiae deletion strains, locus YGR078C, strain PAC10, hits give low values): 0.962 | normalized growth [2]: 0.339 (active) | normalized growth (S. cerevisiae deletion strains, locus YHR087W, strain rtc3, hits give low values): 0.967 | normalized growth (S. cerevisiae deletion strains, locus YJR043C, strain POL32, hits give low values): 0.976 | normalized growth (S. cerevisiae deletion strains, locus YJR075W, strain HOC1, hits give low values): 0.981 | normalized growth (S. cerevisiae deletion strains, locus YKL190W, strain CNB1, hits give low values): 0.993 | normalized growth (S. cerevisiae deletion strains, locus YLR039C, strain RIC1, hits give low values): 0.82 | normalized growth (S. cerevisiae deletion strains, locus YLR058C, strain SHM2 (second series), hits give low values): 1.02 | normalized growth (S. cerevisiae deletion strains, locus YLR085C, strain ARP6, hits give low values): 0.552 (active) | normalized growth (S. cerevisiae deletion strains, locus YLR262C, strain YPT6, hits give low values): 0.913 | normalized growth (S. cerevisiae deletion strains, locus YML094W, strain GIM5, hits give low values): 0.908 | normalized growth (S. cerevisiae deletion strains, locus YMR219W, strain ESC1, hits give low values): 1 | normalized growth (S. cerevisiae deletion strains, locus YMR263W, strain SAP30, hits give low values): 0.992 | normalized growth (S. cerevisiae deletion strains, locus YNL153C, strain GIM3, hits give low values): 0.943 | normalized growth (S. cerevisiae deletion strains, locus YNL298W, strain CLA4 (second series), hits give low values): 0.831 (active) | normalized growth (S. cerevisiae deletion strains, locus YNL322C, strain KRE1, hits give low values): 1.03 | normalized growth (S. cerevisiae deletion strains, locus YNR030W, strain Alg12, hits give low values): 0.902 | normalized growth (S. cerevisiae deletion strains, locus YOL006C, strain TOP1, hits give low values): 0.739 | normalized growth (S. cerevisiae deletion strains, locus YPL055C, strain LGE1, hits give low values): 0.928 | normalized growth (S. cerevisiae deletion strains, locus YPL241C, strain CIN2, hits give low values): 0.856 (active) | normalized growth (S. cerevisiae deletion strains, locus YPR135W, strain CTF4, hits give low values): 0.662 | normalized growth (S. cerevisiae strains, strain wild type, hits give low values): 0.97

Cc1c(Cl)cccc1NC(=S)N1CCCN(c2ccc(C(F)(F)F)cc2[N+](=O)[O-])CC1
normalized growth (S. cerevisiae deletion strains, locus YAR019C, strain CDC15, hits give low values): 0.991 | normalized growth (S. cerevisiae deletion strains, locus YBL105C, strain PKC1, hits give low values): 0.979 | normalized growth (S. cerevisiae deletion strains, locus YBR135W, strain CKS1, hits give low values): 0.992 | normalized growth (S. cerevisiae deletion strains, locus YBR136W, strain MEC1, hits give low values): 0.971 | normalized growth (S. cerevisiae deletion strains, locus YBR160W, strain CDC28, hits give low values): 0.994 | normalized growth (S. cerevisiae deletion strains, locus YDL017W, strain CDC7, hits give low values): 0.993 | normalized growth (S. cerevisiae deletion strains, locus YDL028C, strain MPS1, hits give low values): 0.995 | normalized growth [1]: 0.977 | normalized growth (S. cerevisiae deletion strains, locus YDL108W, strain KIN28, hits give low values): 0.978 | normalized growth (S. cerevisiae deletion strains, locus YDL132W, strain cdc53, hits give low values): 0.986 | normalized growth (S. cerevisiae deletion strains, locus YDL214C, strain PRR2, hits give low values): 0.971 | normalized growth (S. cerevisiae deletion strains, locus YDR052C, strain DBF4, hits give low values): 0.991 | normalized growth (S. cerevisiae deletion strains, locus YDR054C, strain cdc34, hits give low values): 0.976 | normalized growth (S. cerevisiae deletion strains, locus YDR226W, strain ADK1, hits give low values): 0.987 | normalized growth (S. cerevisiae deletion strains, locus YDR477W, strain SNF1, hits give low values): 0.983 | normalized growth (S. cerevisiae deletion strains, locus YER123W, strain YCK3, hits give low values): 0.988 | normalized growth (S. cerevisiae deletion strains, locus YER133W, strain GLC7, hits give low values): 0.969 | normalized growth (S. cerevisiae deletion strains, locus YFL009W, strain cdc4, hits give low values): 0.98 | normalized growth (S. cerevisiae deletion strains, locus YFL029C, strain CAK1, hits give low values): 0.994 | normalized growth (S. cerevisiae deletion strains, locus YFR003C, strain YPI1, hits give low values): 0.987 | normalized growth (S. cerevisiae deletion strains, locus YFR019W, strain FAB1, hits give low values): 0.957 | normalized growth (S. cerevisiae deletion strains, locus YFR028C, strain CDC14, hits give low values): 0.995 | normalized growth (S. cerevisiae deletion strains, locus YGR040W, strain KSS1, hits give low values): 0.98 | normalized growth (S. cerevisiae deletion strains, locus YGR052W, strain FMP48, hits give low values): 1.04 | normalized growth (S. cerevisiae deletion strains, locus YGR092W, strain DBF2, hits give low values): 0.964 | normalized growth [2]: 0.842 (active) | normalized growth (S. cerevisiae deletion strains, locus YHR079C, strain IRE1, hits give low values): 0.89 | normalized growth (S. cerevisiae deletion strains, locus YHR082C, strain KSP1, hits give low values): 1.06 | normalized growth (S. cerevisiae deletion strains, locus YHR205W, strain SCH9, hits give low values): 1 | normalized growth (S. cerevisiae deletion strains, locus YIL147C, strain SLN1, hits give low values): 0.989 | normalized growth (S. cerevisiae deletion strains, locus YJL095W, strain BCK1, hits give low values): 1.01 | normalized growth (S. cerevisiae deletion strains, locus YJL128C, strain PBS2, hits give low values): 0.942 | normalized growth (S. cerevisiae deletion strains, locus YJL157C, strain FAR1, hits give low values): 0.951 | normalized growth (S. cerevisiae deletion strains, locus YJR016C, strain ILV3, hits give low values): 0.982 | normalized growth (S. cerevisiae deletion strains, locus YJR066W, strain TOR1 (second series), hits give low values): 0.974 | normalized growth (S. cerevisiae deletion strains, locus YJR066W, strain TOR1, hits give low values): 1.02 | normalized growth (S. cerevisiae deletion strains, locus YKL048C, strain ELM1, hits give low values): 0.984 | normalized growth (S. cerevisiae deletion strains, locus YKL067W, strain YNK1, hits give low values): 0.974 | normalized growth (S. cerevisiae deletion strains, locus YKL101W, strain HSL1, hits give low values): 0.988 | normalized growth (S. cerevisiae deletion strains, locus YKL193C, strain SDS22, hits give low values): 0.995 | normalized growth (S. cerevisiae deletion strains, locus YKL203C, strain TOR2, hits give low values): 1.01 | normalized growth (S. cerevisiae deletion strains, locus YLR113W, strain HOG1, hits give low values): 0.859 (active) | normalized growth (S. cerevisiae deletion strains, locus YLR133W, strain CKI1, hits give low values): 0.955 | normalized growth (S. cerevisiae deletion strains, locus YLR403W, strain SFP1, hits give low values): 0.952 | normalized growth (S. cerevisiae deletion strains, locus YML070W, strain DAK1, hits give low values): 0.992 | normalized growth (S. cerevisiae deletion strains, locus YMR001C, strain CDC5, hits give low values): 0.961 | normalized growth (S. cerevisiae deletion strains, locus YMR205C, strain PFK2 (second series), hits give low values): 0.979 | normalized growth (S. cerevisiae deletion strains, locus YMR277W, strain FCP1, hits give low values): 0.997 | normalized growth (S. cerevisiae deletion strains, locus YNL006W, strain LST8, hits give low values): 0.982 | normalized growth (S. cerevisiae deletion strains, locus YNL020C, strain ARK1, hits give low values): 0.972 | normalized growth (S. cerevisiae deletion strains, locus YNL161W, strain CBK1, hits give low values): 0.979 | normalized growth (S. cerevisiae deletion strains, locus YNL183C, strain NPR1, hits give low values): 1.05 | normalized growth (S. cerevisiae deletion strains, locus YNL207W, strain RIO2, hits give low values): 0.982 | normalized growth (S. cerevisiae deletion strains, locus YNL222W, strain SSU72, hits give low values): 0.984 | normalized growth (S. cerevisiae deletion strains, locus YNL307C, strain MCK1 (second series), hits give low values): 0.964 | normalized growth (S. cerevisiae deletion strains, locus YOL078W, strain AVO1, hits give low values): 0.989 | normalized growth (S. cerevisiae deletion strains, locus YOL136C, strain PFK27, hits give low values): 0.965 | normalized growth (S. cerevisiae deletion strains, locus YOR061W, strain CKA2, hits give low values): 0.963 | normalized growth (S. cerevisiae deletion strains, locus YOR119C, strain RIO1, hits give low values): 1.05 | normalized growth (S. cerevisiae deletion strains, locus YOR231W, strain MKK1, hits give low values): 0.993 | normalized growth (S. cerevisiae deletion strains, locus YOR329C, strain SCD5, hits give low values): 0.981 | normalized growth (S. cerevisiae deletion strains, locus YPL031C, strain PHO85, hits give low values): 0.979 | normalized growth (S. cerevisiae deletion strains, locus YPL153C, strain RAD53, hits give low values): 1 | normalized growth (S. cerevisiae deletion strains, locus YPL204W, strain HRR25, hits give low values): 0.931 | normalized growth (S. cerevisiae deletion strains, locus YPL209C, strain IPL1, hits give low values): 0.99 | normalized growth (S. cerevisiae deletion strains, locus YPL256C, strain CLN2, hits give low values): 0.866 | normalized growth (S. cerevisiae deletion strains, locus YPR025C, strain CCL1, hits give low values): 0.99 | normalized growth (S. cerevisiae deletion strains, locus YPR106W, strain ISR1, hits give low values): 0.969 | normalized growth (S. cerevisiae deletion strains, locus YPR111W, strain DBF20, hits give low values): 0.956 | normalized growth (S. cerevisiae deletion strains, strain NNK1, hits give low values): 0.985 | normalized growth (S. cerevisiae deletion strains, strain TSCII, hits give low values): 0.981

— PubChem BioAssay AID1159580 (chemical genetic matrix, 2015)
